Drawing on PubChem BioAssay, this text covers inhibition for 40 compounds.

In general, inhibition refers to the drop in the measured response relative to a control, in per cent.

Calls of active or inactive are those of the source.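 The calls were made as follows: active = mean inhibition above 46.5%, the solvent-only control mean plus 3 SD; inactive = the rest.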

The assay deals with Nuclear receptor coactivator 2 (Homo sapiens) (UniProt Q15596). In words: SRC2 coactivator transcriptional activity inhibitors, confirmation, cell-based, luminescence, HEK293, triplicate (AID 652008).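 Also: 0% = DMSO-treated cells and 100% = Gossypol at 36 µM.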 To be noted: HEK293 GAL4-SRC2 luciferase reporter, at 8.9 µM, hits give high values.
Sequence of Nuclear receptor coactivator 2 (Homo sapiens) (Q15596 whole entry, looked up, the tested form may be a part): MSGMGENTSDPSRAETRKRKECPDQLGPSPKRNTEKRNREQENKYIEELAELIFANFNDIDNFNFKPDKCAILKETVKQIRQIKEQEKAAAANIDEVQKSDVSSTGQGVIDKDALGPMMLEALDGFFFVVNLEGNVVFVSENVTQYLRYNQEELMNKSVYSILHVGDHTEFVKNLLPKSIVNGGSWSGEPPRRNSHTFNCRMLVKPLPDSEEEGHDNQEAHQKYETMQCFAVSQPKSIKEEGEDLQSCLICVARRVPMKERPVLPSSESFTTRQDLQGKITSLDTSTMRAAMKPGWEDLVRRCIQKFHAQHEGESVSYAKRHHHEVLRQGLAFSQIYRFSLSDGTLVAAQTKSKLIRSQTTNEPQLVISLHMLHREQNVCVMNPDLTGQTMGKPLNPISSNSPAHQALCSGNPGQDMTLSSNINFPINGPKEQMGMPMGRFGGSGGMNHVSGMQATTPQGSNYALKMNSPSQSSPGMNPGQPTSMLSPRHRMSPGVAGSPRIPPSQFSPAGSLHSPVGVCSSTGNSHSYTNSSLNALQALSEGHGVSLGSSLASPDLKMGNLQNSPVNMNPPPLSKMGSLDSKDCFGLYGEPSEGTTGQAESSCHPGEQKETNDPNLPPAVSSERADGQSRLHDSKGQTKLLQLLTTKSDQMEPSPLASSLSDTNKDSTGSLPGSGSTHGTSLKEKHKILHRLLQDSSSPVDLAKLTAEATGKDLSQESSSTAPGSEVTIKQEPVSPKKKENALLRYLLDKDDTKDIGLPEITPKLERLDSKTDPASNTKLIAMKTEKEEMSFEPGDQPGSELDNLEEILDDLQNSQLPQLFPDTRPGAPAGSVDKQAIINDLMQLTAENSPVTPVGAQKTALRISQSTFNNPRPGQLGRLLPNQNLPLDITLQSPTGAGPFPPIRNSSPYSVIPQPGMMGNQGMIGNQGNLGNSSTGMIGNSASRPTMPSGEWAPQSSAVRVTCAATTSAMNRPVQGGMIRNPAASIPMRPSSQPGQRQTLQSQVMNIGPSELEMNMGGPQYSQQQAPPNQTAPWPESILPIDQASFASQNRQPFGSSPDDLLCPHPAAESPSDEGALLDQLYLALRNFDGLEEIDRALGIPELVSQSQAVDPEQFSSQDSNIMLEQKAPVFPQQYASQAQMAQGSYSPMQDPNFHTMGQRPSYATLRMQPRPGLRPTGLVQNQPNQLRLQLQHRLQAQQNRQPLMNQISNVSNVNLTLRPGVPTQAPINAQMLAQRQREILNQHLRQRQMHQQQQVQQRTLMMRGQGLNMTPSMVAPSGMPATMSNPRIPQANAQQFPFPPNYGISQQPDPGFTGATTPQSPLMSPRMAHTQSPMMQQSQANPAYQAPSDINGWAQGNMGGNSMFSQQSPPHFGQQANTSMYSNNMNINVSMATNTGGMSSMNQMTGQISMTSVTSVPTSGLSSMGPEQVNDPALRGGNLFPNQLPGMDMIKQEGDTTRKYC
On to `Cc1ccc(Nc2nc(-c3c(C)nc4ccccn34)cs2)cc1`, for which the inhibition is 20.1% (inactive).
For the compound `CC(C)[C@H](NC(=O)[C@@H]1Cc2ccccc2CN1)C(=O)Nc1ccc2c(c1)OCCO2`, the inhibition is -29.4% (inactive).
With `Cc1cc(=O)n2c3c(c4c(cc13)c(CN(C)C)cc(=O)n4C)OC2` the figure was -129% (inactive).
For the compound `O=S(=O)(c1ccccc1)N1CCC(O)(CSc2ccc(F)cc2)CC1`, the inhibition was 13.4% (inactive).
With `COc1ccc(CNn2c(-c3cccs3)nc3ccccc3c2=O)cc1OC` the figure was 33.2% (inactive).
For the compound `CC(C)CCSc1nc(N)c(C#N)cc1C#N`, the inhibition was 17.8% (inactive).
Next, `COc1ccc(CN2CCC(C(=O)Nc3ccc(Oc4ccccc4)nc3)CC2)cc1F`: 28.5% (inactive); `O=c1ccn(Cc2ccc(F)cc2)c2ccnc(C(F)(F)F)c12`: 16.6% (inactive).
With `CN1Cc2sc(NC(=S)NC(=O)c3ccccc3)c(C#N)c2CC1(C)C`, the inhibition was 58.2% (active).
For `Cc1cc(NC(=O)c2ccccc2)c(Cl)cc1N`, the inhibition is 52.1% (active).
With `CC(C)(C)c1ccc(-c2n[nH]c(=S)n2C2CCCC2)cc1` the figure was 3.48% (inactive); with `O=C(C(O)c1ccc(Br)cc1)N1CCC(Nc2ccc3[nH]ncc3c2)CC1` (stereo not given), -7.36% (inactive); with `Cc1ccc2nc(-c3ccc4c(c3)OCCO4)cn2c1`, 88.3% (active).
Regarding `COc1ccc(OC)c(C2C(C#N)=C(N)Oc3c2c(C)nn3-c2cccc(Cl)c2)c1` (stereo not given), the inhibition is 4.46% (inactive).
Next, `COc1ccc(-c2nnc(SCC(=O)Oc3ccc(C)cc3)o2)cc1`: -4.18% (inactive); `O=C(NC1CCCC1)C(c1ccccc1)n1c(CSCCOc2ccccc2)nc2ccccc21` (stereo not given): 80.3% (active).
For the compound `Cc1cc(C)n(CCC(=O)N/N=C/c2c(O)ccc3ccccc23)n1`, the inhibition was 17.2% (inactive).
With `CC(C)COc1ccc(C/C(N)=N/n2cnnc2)cc1`, the inhibition is 40.3% (inactive).
Regarding `N/C(=N\OC(=O)c1ccc(Cl)cc1Cl)c1ccccn1`, the inhibition was -25.1% (inactive).
Turning to `O=C(c1ccccc1Nc1ccc(SC(F)F)cc1)N1CCCCCC1`, the inhibition is 4.87% (inactive).
Regarding `NC1=NC(=O)/C(=C\c2cccnc2)S1`, the inhibition is 35.6% (inactive).
Take `CCCCCC(=O)N1CC2(CC(c3cccc(NC(=O)COc4ccc(Cl)cc4)c3)=NO2)C[C@@H]1C(N)=O` (stereo not given in full): the inhibition is -5.91% (inactive).
As to `Cc1ccc(C(=O)O/N=C(\N)c2ccccn2)cc1C`, the inhibition was -24.9% (inactive).
Next, `CCc1ccc(-c2nc(CSCC(=O)NC3CC3)c(C)o2)cc1`: 35.1% (inactive); `COc1ccc(OC)c(-n2nnnc2SCC(=O)Nc2cc(C)ccc2OC)c1`: 2.63% (inactive); `Cc1nc2cc(-c3ccccc3)nn2c(C)c1CCC(=O)NCc1ccco1`: 46.5% (active).
On to `CC(=O)N1CCCc2cc(S(=O)(=O)N3CCCC(C(=O)NCc4ccccc4Cl)C3)ccc21` (stereo not given), for which the inhibition was 21.1% (inactive).
In the case of `COCCn1c(-c2ccc(Br)cc2)csc1=Nc1cccnc1`, the inhibition was 20.4% (inactive).
Next, `CCc1ccc(/C=C2\SC(=S)N(CCCC(=O)Nc3cc(C)on3)C2=O)cc1`: 73.4% (active); `O=C(/C=C/c1cccnc1)/C=C/c1cccnc1`: 5.81% (inactive).
Next, `COc1ccc2c(c1)CCCN2C(=O)C1CCCN(S(=O)(=O)c2ccc(C(C)(C)C)cc2)C1` (stereo not given): 15.7% (inactive); `CCc1cccc(C)c1NC(=O)CSc1nnc(CCCOc2ccc(Cl)cc2Cl)n1C`: -8.02% (inactive).
Turning to `CCOC(=O)[C@]12CCCC=C1N(Cc1cccc3ccccc13)C(=O)[C@H](CC(=O)N1CCOCC1)C2`, the inhibition was -11% (inactive).
Regarding `Cn1nnnc1Sc1ncnc2scc(-c3ccsc3)c12`, the inhibition is 45% (inactive).
For the compound `CC1CN(C(=O)CCC(=O)N2CCN(c3cccc(C(F)(F)F)c3)CC2)c2ccccc2O1` (stereo not given), the inhibition is 23.5% (inactive).
For the compound `O=C(Cc1ccc(Cl)cc1)NCCc1cnc[nH]1`, the inhibition was -12.5% (inactive).
Regarding `O=C(O)c1ccccc1C=NN1CCCCCC1`, the inhibition is -24.3% (inactive).
Turning to `Cc1cccc(C(=O)N2CCC(Cc3ccccc3)CC2)c1[N+](=O)[O-]`, the inhibition was 38.3% (inactive).
As for `O=C(CSCCO)Nc1ccc(C23CC4CC(CC(C4)C2)C3)cc1`, the inhibition was 41.9% (inactive).
For `O=C(CCCSc1nc2ccccc2s1)NC1=NCCS1`, the inhibition is 20.4% (inactive).
